L3MBTL1 inh: qHTS Assay for the Inhibitors of L3MBTL1. Lethal(3)malignant brain tumor-like protein 1 (Homo sapiens), Q9Y468. AlphaScreen L3MBTL1–H3K9me1 peptide binding. Potency, µM (series often up to 57.1 µM), most hits filed as inhibitors. hit rate 0.66% among 230,000. AID 485360, 2010; further: nearly all actives have a fitted effect of over 60% in size
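AlphaScreen proximity signal between nickel-chelate acceptor and streptavidin donor beads (final 10 ug/mL) reports binding of 50 nM L3MBTL1 to 75 nM biotin-H3 K9me1 peptide; complex incubated with compounds 30 min at room temperature; cefsulodin titration as control.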
G9a block: qHTS Assay for Inhibitors of Histone Lysine Methyltransferase G9a | Histone-lysine N-methyltransferase EHMT2 (Homo sapiens), Q96KQ7 | Potency, µM (top dose mostly 102 µM), actives largely listed as inhibitors | G9a H3K9 monomethylation, AlphaScreen, 2 h | AID 504332, 2011 | hit rate 8.8% among 350,000; further: nearly all actives have a fitted effect of over 75% in size
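G9a (20 nM) was preincubated 15 min with compound, then reacted 2 h at room temperature with 500 nM biotin-H3K9 peptide and 20 µM SAM. Monomethyl-H3K9 detected by AlphaScreen using anti-H3K9me1 antibody.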
GLS inh: qHTS for Inhibitors of Glutaminase (GLS) | Glutaminase kidney isoform, mitochondrial (Homo sapiens), O94925 | Potency, µM (series often up to 45.5 µM), usual class: inhibitors | AID 624170, 2012 | GLS enzymatic activity, qHTS titration | hit rate 0.21% among 410,000
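Human kidney-isoform GLS in 45 mM KH2PO4 pH 8.2, 0.02% Tween-20, with compound, started with 1mM L-Glutamine (added stock). Glutamate oxidase/HRP/Amplex red coupled fluorescence read at start and after 30 min at RT.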
HP1b binding inh: HTS for Inhibitors of HP1-beta Chromodomain Interactions with Methylated Histone Tails | AlphaScreen HP1-beta / biotin-H3K9me3 peptide binding | Potency, µM (highest dose often 114 µM), most hits filed as inhibitors | hit rate 0.56% among 390,000 | Chromobox protein homolog 1 (Homo sapiens), P83916; further: nearly all actives have a fitted effect of over 70% in size
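AlphaScreen: HP1-beta (50 nM) preformed 30 min with biotin-H3(1-18)K9me3 peptide (50 nM) in PBS pH 7.4, 0.01% Tween-20. Compound added for 30 min at RT, then streptavidin donor/nickel chelate acceptor beads (10 ug/mL) for 30 min.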
BAZ2B inh: qHTS Assay for Inhibitors of BAZ2B; Potency, µM (highest dose often 114 µM), usual class: inhibitors; AlphaScreen BAZ2B-H3K14Ac peptide displacement; AID 504333, 2011; hit rate 4.4% among 360,000; further: nearly all actives have a fitted effect of over 60% in size
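Compounds, titrated to a top concentration of 110 uM, were incubated 30 min at room temperature with preformed BAZ2B/acetyl-K14 H3 peptide complex (50 nM each). Proximity signal was measured by AlphaScreen after 20 min with beads.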
JMJD2A Tudor: qHTS Assay for Inhibitors of JMJD2A-Tudor Domain; Lysine-specific demethylase 4A (Homo sapiens), O75164; Potency, µM (titrated, usually from 114 µM), hits mostly inhibitors; AlphaScreen JMJD2A-Tudor / H3K4me3 peptide binding; hit rate 4.4% among 390,000; further: nearly all actives have a fitted effect of over 50% in size
A number is an active result; - = inactive; ? = inconclusive; . = no result given; [ ] = dose if it differs, or a comment. Rows were chosen to be rich in hits. Some 10% of all compounds tested hit in one or more screens of this group. The call rests on the fitted dose curve; in most records, active means well fitted curve in the direction sought with a large enough effect; inconclusive means small, poorly fitted or top-dose-only effect, or another doubt; inactive means no such curve, though single readings can be large; an effect the other way counts as inactive or inconclusive.

SMILES | L3MBTL1 inh | G9a block | GLS inh | HP1b binding inh | BAZ2B inh | JMJD2A Tudor
Cc1ccc(NC(=S)Nc2cc(C(=O)O)ccc2N2CC3CC(C2)c2cccc(=O)n2C3)cc1C (stereo not given) | . | 39.8µM | - | - | - | -
CC1(C)O[C@H]2OC([C@H](O)CON3C(=O)c4ccccc4C3=O)[C@H](O)[C@H]2O1 (stereo not given in full) | - | 44.7µM | - | - | - | -
CCCN1CNc2c(c(=O)[nH]c(=S)n2CCc2cc(OC)cc(OC)c2)C1 | . | . | . | - | . | -
O=S(=O)(c1cccc(-c2csc(-c3cccnc3)n2)c1)N1CCOCC1 | . | 71µM | - | - | - | -
COc1ccc(N=Nc2cc(C)c(O)c(CN3CCCCC3)c2)cc1 | ? | 11µM | - | 28µM | 13µM | 22µM
COc1ccc(N(Cc2cc(=O)[nH]c3ccccc23)C(=O)c2ccco2)cc1 | - | 50.1µM | - | - | - | ?
CCC(C)c1ccccc1OCCOCCN1CCCC1 (stereo not given) | - | 13µM | - | ? | ? | 2.5µM
Cc1c(O)c(CN2CCCC2)cc2c3c(c(=O)oc12)CCC3 | - | - | - | - | ? | -
Cc1nn2c(=S)[nH]nc2[nH]c1=O | - | 7.1µM | ? | - | . | 28µM
Cc1cccc(Nc2nc(N3CCOCC3)nc(N3CCOCC3)n2)c1 | - | ? | - | - | - | -
Cc1c(N2C(=O)c3ccc(Br)cc3C2=O)c(=O)n(-c2ccccc2)n1C | - | - | - | - | - | -
CCn1c2ccccc2c2nnc(NN)nc21 | - | ? | - | - | ? | 50.1µM
Cc1ccc(NS(=O)(=O)c2ccc3c(c2)N(C)C(=O)CO3)cc1C | . | . | . | . | . | -
C=CCn1c(SCc2csc(-c3ccc(C)cc3)n2)nnc1-c1ccccc1OC | - | 31.6µM | - | - | - | ?
CN(C)/C=C1\SC(=S)N(c2ccc(Br)cc2)C1=O | . | 45µM | - | - | 40µM | ?
O=C(CSc1nnc(SCC(=O)c2ccco2)s1)c1ccco1 | ? | - | - | ? | ? | 20µM
O=C(O)c1ccccc1Nc1ccc([N+](=O)[O-])cc1C(=O)O | . | 31.6µM | - | - | ? | 31.6µM
CC(C)(C)c1ccc(NC(=O)CSc2nnc3scc(-c4ccccc4)n23)cc1 | . | - | - | - | - | -
CN1C(=O)/C(=C/c2ccccc2OCc2ccccc2)NC1=S | - | ? | - | - | ? | -
Cc1c(P(=S)(c2ccccc2)c2ccccc2)[n+]2ccccc2n1Cc1ccccc1 | . | . | . | . | . | -
CN(C)c1ccc(CNC(=O)CCNS(=O)(=O)c2cc(Br)cnc2N)cc1 | . | 35.5µM | - | - | - | 31.6µM
O=C(Nc1ccc(S(=O)(=O)N2CCOCC2)cc1)c1ccc(Br)o1 | -[11.4 µM] | -[12.7 µM] | - | - | - | -
CCC(C(=O)Nc1ccc(C(=O)OC)cc1)n1nc(-c2ccc(C)cc2)c2c(c1=O)CCCC2 (stereo not given) | . | - | - | - | - | -
Cc1ccc(C(=O)NNC(=S)Nc2cccc(Cl)c2Cl)cc1[N+](=O)[O-] | . | -[12.7 µM] | - | - | - | -
Cc1ccc2[nH]c(C)c(/C=C/c3cc[n+](C)cc3)c2c1 | . | - | - | - | ? | -
SMILES | L3MBTL1 inh | G9a block | GLS inh | HP1b binding inh | BAZ2B inh | JMJD2A Tudor
CCCCC/C=C\C/C=C\C/C=C\C/C=C\CCCC(=O)O[C@@H](CO)COCCCCCCCCCCCCCCCC | . | - | . | . | . | .
COc1cccc(C(=O)Nc2cccc(C(=O)OCc3cc(=O)n4nc(C5CC5)sc4n3)c2)c1 | . | - | - | - | - | -
COc1ccc(N(C(=O)COc2ccccc2OC)S(=O)(=O)c2ccc(Cl)cc2)cc1 | . | - | - | - | - | -
CCOc1ccc(CCNC(=O)c2cc3sc(CC)cc3n2C)cc1OCC | . | - | - | - | - | ?
CN1CCC(N(C)CC(=O)Nc2ccccc2N2CCOCC2)CC1 | . | ? | - | ? | 56µM | 8.9µM
C=Cc1nc(Nc2cc(F)cc(F)c2)nc(NC2CCCC2)n1 | . | . | . | . | . | -
c1ccc2c(NCCc3c[nH]c4ccccc34)c3ccccc3nc2c1 | . | -[2.33 µM] | - | - | 35µM | 50µM
COc1ccc2c(c1)C(=NN)c1cc(OC)ccc1-2 | - | ? | - | - | 40µM | 56µM
COc1ccc(/C=C(/C(=O)c2ccc(Cl)cc2Cl)n2cncn2)cc1 | - | - | - | - | - | -
N#Cc1ccccc1-c1ccc2ncnc(NCCN3CCOCC3)c2c1 | . | -[0.501 µM] | . | . | . | .
CCOc1cc(CNc2ccc3c(c2)CCC3)ccc1O | . | 8.9µM | - | - | - | 79µM

Compound activity: PubChem BioAssay, National Center for Advancing Translational Sciences (NCATS)
